We go through 21 compounds from PubChem BioAssay (NCATS).

Structures are written as SMILES. “And” between values parts separate entries of the source, which are not always exact repeats. Identical values can stand only once. Inconclusive results are not listed. The source made the active and inactive calls.

Glucocorticoid receptor (Homo sapiens), sequence (P04150 whole entry, looked up): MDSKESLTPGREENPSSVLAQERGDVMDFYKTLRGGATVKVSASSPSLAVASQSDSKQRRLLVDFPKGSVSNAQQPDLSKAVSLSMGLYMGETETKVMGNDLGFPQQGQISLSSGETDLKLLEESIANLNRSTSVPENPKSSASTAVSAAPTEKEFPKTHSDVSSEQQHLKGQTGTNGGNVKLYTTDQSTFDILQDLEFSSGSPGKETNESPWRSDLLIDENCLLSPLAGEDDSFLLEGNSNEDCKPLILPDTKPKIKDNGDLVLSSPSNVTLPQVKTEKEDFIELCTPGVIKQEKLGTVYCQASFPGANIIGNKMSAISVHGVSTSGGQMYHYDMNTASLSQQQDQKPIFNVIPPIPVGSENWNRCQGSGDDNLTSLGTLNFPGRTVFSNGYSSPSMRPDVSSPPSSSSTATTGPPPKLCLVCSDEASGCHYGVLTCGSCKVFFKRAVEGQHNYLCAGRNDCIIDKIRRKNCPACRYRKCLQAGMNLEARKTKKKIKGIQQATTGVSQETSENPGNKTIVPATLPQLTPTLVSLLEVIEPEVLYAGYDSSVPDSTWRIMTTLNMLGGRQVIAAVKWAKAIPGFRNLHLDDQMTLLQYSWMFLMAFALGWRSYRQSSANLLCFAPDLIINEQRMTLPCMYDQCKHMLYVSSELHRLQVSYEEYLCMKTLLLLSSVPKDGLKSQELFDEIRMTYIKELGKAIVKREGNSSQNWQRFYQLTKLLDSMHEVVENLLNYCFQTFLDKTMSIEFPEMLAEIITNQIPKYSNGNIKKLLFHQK

The first assay addresses Glucocorticoid receptor (Homo sapiens) (UniProt P04150). Kind of assay: qHTS assay for small molecule agonists of glucocorticoid receptor signaling (AID 588532; active = well fitted curve in the direction sought with a large enough effect in the signal ratio, with a control signal flat; the % refers to the signal ratio;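 also: 100% = dexamethasone at 0.1 µM and 0% = DMSO only wells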). The note with it: HeLa MMTV-bla, beta-lactamase ratio, agonist, 18 h; active compounds read high; percent of dexamethasone control, DMSO zero. The method, boiled down: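 Titration series, up to 92 uM, applied to GRE-bla HeLa cells for 18 h at 37 C. Detection by CCF4 FRET substrate after 2 h at RT.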
A general note: qHTS replaces the single test concentration by a dilution series.
Consider `CC(C)(C)CC(C)(C)c1ccc(O)c(-n2nc3ccccc3n2)c1`, for which the activation is -3.64% (inactive).
For `Oc1c(Cl)cc(Cl)c(Cl)c1Cc1c(O)c(Cl)cc(Cl)c1Cl`, the activation was -7.2% (inactive) and -4.02% (inactive).
Turning to `NCCNc1cccc2ccccc12`, the activation was 3.88% (inactive) and -4.01% (inactive).
On to `C#C[C@]1(O)CC[C@H]2[C@@H]3CCC4=Cc5oncc5C[C@]4(C)[C@H]3CC[C@@]21C`, for which the activation was -5.91% (inactive).
Regarding `CCOc1ccc(NC(C)=O)cc1`, the activation was 0.725% (inactive).
`COc1cc([C@H]2Oc3cc([C@H]4Oc5cc(O)cc(O)c5C(=O)[C@@H]4O)ccc3O[C@@H]2CO)ccc1O`: the activation is -3.21% (inactive).
The same measure, in the same setting: with `COc1ccc(C(Cl)=C(c2ccc(OC)cc2)c2ccc(OC)cc2)cc1` the figure was 2.85% (inactive); with `OC[C@H]1O[C@@H]2O[C@H]3[C@H](O)[C@@H](O)[C@@H](O[C@H]4[C@H](O)[C@@H](O)[C@@H](O[C@H]5[C@H](O)[C@@H](O)[C@@H](O[C@H]6[C@H](O)[C@@H](O)[C@@H](O[C@H]7[C@H](O)[C@@H](O)[C@@H](O[C@H]8[C@H](O)[C@@H](O)[C@@H](O[C@H]1[C@H](O)[C@H]2O)O[C@@H]8CO)O[C@@H]7CO)O[C@@H]6CO)O[C@@H]5CO)O[C@@H]4CO)O[C@@H]3CO`, -6.02% (inactive).
Still for that read-out and setting: with `CCCCCCCCCCCCCCCCO` the figure was -8.72% (inactive); with `Oc1ccc(Cl)cc1Cc1cc(Cl)ccc1O`, -2.26% (inactive) and 2.38% (inactive); with `CCCN(CCC)S(=O)(=O)c1ccc(C(=O)O)cc1`, 0.219% (inactive) and 1.81% (inactive).
With `NC(=O)c1ccccc1O`, the activation was 9.52% (inactive).
On the same count and under the same terms, in the case of `C=C[C@@]1(C)CC(=O)[C@]2(O)[C@@]3(C)[C@@H](O)CCC(C)(C)[C@@H]3[C@H](O)[C@H](OC(C)=O)[C@@]2(C)O1` it was 3.9% (inactive); in that of `CCOc1ccccc1C(N)=O`, -1.86% (inactive); in that of `CCCCC(CC)COC(=O)c1ccc(N(C)C)cc1` (stereo not drawn), -4.68% (inactive).
For the compound `CN(C)C(=O)Nc1ccc(Cl)c(Cl)c1`, the activation was -4.05% (inactive).
Turning to `CCCCCCCCCCCCCC(=O)OC(C)C`, the activation was 5.08% (inactive).
`COc1ccc(C(=O)c2ccccc2)c(O)c1`: the activation is 4.95% (inactive) and -5.72% (inactive).

For a further assay the target is unchanged. The assay can be described thus: qHTS assay for small molecule antagonists of glucocorticoid receptor signaling (AID 588533; active = well fitted inhibition curve with a large enough effect in the signal ratio, with a control signal flat, not every such curve was filed as active; the % refers to the signal ratio;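 also: cells stimulated with 2 nM dexamethasone as agonist; % is scaled to controls: 0 for no effect and ±100 for the full control effect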). To be noted: HeLa MMTV-bla, GRE beta-lactamase ratio, antagonist mode, 18 h; series mostly up to 76.8 µM. In short, it runs like this: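 Antagonist-mode qHTS: compound titrations added to GRE-bla HeLa cells, then dexamethasone 2 nM final; 18 h, 37 C. CCF4 FRET fluorescence normalized to dexamethasone and DMSO; IC50 from Hill fit.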
Take `NCCNc1cccc2ccccc12`: the result was inactive.
For the compound `CCOc1ccc(NC(C)=O)cc1`, the outcome was inactive.
`CCCCCCCCCCCCCCCC(=O)O`: the result was inactive.
On to `COc1ccc(C(Cl)=C(c2ccc(OC)cc2)c2ccc(OC)cc2)cc1`, for which the result was inactive.
Same read-out and setting: with `CCCCCCCCCCCCCCCCO` the entry was “inactive”.
On to `CCCN(CCC)S(=O)(=O)c1ccc(C(=O)O)cc1`, for which the outcome was inactive.
On the same count and under the same terms, with `NC(=O)c1ccccc1O` the entry was “inactive”; with `CCCCOC(=O)CC(CC(=O)OCCCC)(OC(C)=O)C(=O)OCCCC`, “inactive”; with `C=C[C@@]1(C)CC(=O)[C@]2(O)[C@@]3(C)[C@@H](O)CCC(C)(C)[C@@H]3[C@H](O)[C@H](OC(C)=O)[C@@]2(C)O1`, “inactive”.
The same measure, in the same setting: in the case of `CCOc1ccccc1C(N)=O` it was “inactive”; in that of `CCCCC(CC)COC(=O)c1ccc(N(C)C)cc1` (stereo not drawn), “inactive”; in that of `CN(C)C(=O)Nc1ccc(Cl)c(Cl)c1`, “inactive”.
`O=C(O)c1ccc(S(=O)(=O)N(Cl)Cl)cc1`: the result was inactive.
In the case of `CCCCCCCCCCCCCC(=O)OC(C)C`, the result was inactive.
Regarding `COc1ccc(C(=O)c2ccccc2)c(O)c1`, the outcome was inactive.
